Results: PubChem BioAssay (NCI)
About 83,000 compounds went through this panel and 20% of them were active in at least one assay; those are over-represented in the sample as a whole.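 Note: values are percent growth. 100 is the growth of untreated cells, values between 100 and 0 indicate rising inhibition; between -100 and 0 indicates cell death.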 Active and inactive are the calls of the source. How the source made its calls: active means growth percent below 10; inactive means the rest.

Columns and labels:
Test in all cases: NCI-60 one-dose screen, 48 h (100 = growth as untreated, 0 = no growth, -100 = all killed)
Details in all cases: 10 µM unless noted
RPMI-8226 leukemia = test system: RPMI-8226 leukemia
OVCAR-8 ovarian = test system: OVCAR-8 ovarian
OVCAR-5 ovarian = test system: OVCAR-5 ovarian
OVCAR-4 ovarian = test system: OVCAR-4 ovarian
SK-OV-3 ovarian = test system: SK-OV-3 ovarian
IGROV1 ovarian = test system: IGROV1 ovarian
OVCAR-3 ovarian = test system: OVCAR-3 ovarian
HS 578T breast = test system: HS 578T breast
NCI/ADR-RES ovarian = test system: NCI/ADR-RES ovarian
T-47D breast = test system: T-47D breast
BT-549 breast = test system: BT-549 breast
MDA-MB-435 melanoma = test system: MDA-MB-435 melanoma
SW-620 colon = test system: SW-620 colon
MCF7 breast = test system: MCF7 breast
HCC-2998 colon = test system: HCC-2998 colon
KM12 colon = test system: KM12 colon
HCT-116 colon = test system: HCT-116 colon

Measured: growth

CN(C)CCCOc1c2ccccc2nc2c1oc1ccc(Cl)cc12
active: RPMI-8226 leukemia -20.8% | IGROV1 ovarian -5.97% | NCI/ADR-RES ovarian 3.58% | MDA-MB-435 melanoma -19.8% | SW-620 colon -3.7% | MCF7 breast -16.6% | KM12 colon 1.62%
inactive: OVCAR-8 ovarian 16.4% | OVCAR-5 ovarian 12.4% | OVCAR-4 ovarian 17.3% | SK-OV-3 ovarian 20.5% | OVCAR-3 ovarian 22% | HS 578T breast 25.7% | T-47D breast 31.2% | BT-549 breast 19.2% | HCC-2998 colon 11.1%

COc1cc(/C=C/C(=O)c2cc(OC)c(OC)c(OC)c2)ccc1Oc1nc(NCCO)nc(N2CCOCC2)n1
active: RPMI-8226 leukemia -24.9% | SK-OV-3 ovarian 7.04% | IGROV1 ovarian 1.1% | OVCAR-3 ovarian -3.03% | HS 578T breast 7.51% | BT-549 breast -25.1% | MDA-MB-435 melanoma 4.93% | SW-620 colon -33.6% | MCF7 breast 8.4% | HCC-2998 colon -17.5% | KM12 colon -44.6%
inactive: OVCAR-8 ovarian 21.2% | OVCAR-5 ovarian 18.3% | OVCAR-4 ovarian 20% | NCI/ADR-RES ovarian 64.5% | T-47D breast 19.2%

COc1cc(/C=C/C(=O)c2cc(OC)c(OC)c(OC)c2)ccc1OCc1ccccc1
inactive: OVCAR-8 ovarian 16.8% | OVCAR-5 ovarian 47% | OVCAR-4 ovarian 41.2% | SK-OV-3 ovarian 88.1% | IGROV1 ovarian 35.3% | OVCAR-3 ovarian 26% | HS 578T breast 88.9% | NCI/ADR-RES ovarian 14.4% | T-47D breast 41.8% | BT-549 breast 32% | MDA-MB-435 melanoma 45.9% | SW-620 colon 13.2% | HCC-2998 colon 44.6%
active: RPMI-8226 leukemia -12.4% | MCF7 breast 8.1%

Cc1sc2nc(NCc3ccccc3Cl)[nH]c(=O)c2c1C
inactive: RPMI-8226 leukemia 82.8% | OVCAR-8 ovarian 88.1% | OVCAR-5 ovarian 102% | OVCAR-4 ovarian 101% | SK-OV-3 ovarian 114% | IGROV1 ovarian 90.6% | OVCAR-3 ovarian 123% | HS 578T breast 99% | NCI/ADR-RES ovarian 104% | T-47D breast 94.6% | BT-549 breast 99.8% | MDA-MB-435 melanoma 92.6% | SW-620 colon 102% | HCT-116 colon 49.7% | HCC-2998 colon 115% | KM12 colon 91%

CC(C)(O)c1cncc(-c2ccc3ncnc(N4CCc5cc(F)c(Cl)cc54)c3c2)c1
inactive: OVCAR-8 ovarian 25.9% | OVCAR-5 ovarian 25.9% | OVCAR-4 ovarian 20.2% | NCI/ADR-RES ovarian 31.1% | MDA-MB-435 melanoma 17.1% | SW-620 colon 40.1% | HCT-116 colon 30.1% | HCC-2998 colon 34.2%
active: RPMI-8226 leukemia 6.02% | SK-OV-3 ovarian 1.96% | IGROV1 ovarian -35.7% | OVCAR-3 ovarian 5.16% | HS 578T breast -8.48% | T-47D breast 4.63% | BT-549 breast -7.34%

CC(C)(C)Nc1nc2c(OCCc3ccccc3)cccn2c1-c1cccc(F)c1
active: RPMI-8226 leukemia -22.6% | SK-OV-3 ovarian -17% | OVCAR-3 ovarian -0.703% | HS 578T breast -4.86% | NCI/ADR-RES ovarian 3.69% | T-47D breast 5.21% | MDA-MB-435 melanoma 2.41% | SW-620 colon 9.7% | HCT-116 colon -32.8% | HCC-2998 colon 4.84% | KM12 colon 4.77%
inactive: OVCAR-8 ovarian 10.2% | OVCAR-5 ovarian 14.2% | OVCAR-4 ovarian 19.2% | IGROV1 ovarian 10.1% | BT-549 breast 11.8%

Clc1ccc2oc3c(NCCCN4CCOCC4)c4ccccc4nc3c2c1
inactive: RPMI-8226 leukemia 11.4% | OVCAR-8 ovarian 23.3% | OVCAR-5 ovarian 30% | OVCAR-4 ovarian 36.9% | SK-OV-3 ovarian 57.8% | IGROV1 ovarian 16.9% | OVCAR-3 ovarian 64.5% | HS 578T breast 37.8% | NCI/ADR-RES ovarian 29.2% | T-47D breast 51.7% | BT-549 breast 67.8% | MDA-MB-435 melanoma 22% | SW-620 colon 15% | HCT-116 colon 14.8% | HCC-2998 colon 28.9% | KM12 colon 26.5%

C=CCn1c(SCC(=O)c2ccccc2)nnc1-c1c[nH]c2ccccc12
inactive: RPMI-8226 leukemia 86.6% | OVCAR-8 ovarian 95.4% | OVCAR-5 ovarian 103% | OVCAR-4 ovarian 97.5% | SK-OV-3 ovarian 120% | IGROV1 ovarian 88.4% | OVCAR-3 ovarian 115% | HS 578T breast 97% | NCI/ADR-RES ovarian 97.4% | T-47D breast 95% | BT-549 breast 109% | MDA-MB-435 melanoma 105% | SW-620 colon 96.1% | HCT-116 colon 97.5% | HCC-2998 colon 111% | KM12 colon 112%

CSCCC(C(=O)O)N1C(=O)/C(=C/c2ccc(O)c(O)c2)SC1=S (stereo not given)
inactive: RPMI-8226 leukemia 110% | OVCAR-8 ovarian 108% | OVCAR-5 ovarian 94.6% | OVCAR-4 ovarian 101% | SK-OV-3 ovarian 110% | IGROV1 ovarian 98.9% | OVCAR-3 ovarian 111% | HS 578T breast 104% | NCI/ADR-RES ovarian 108% | BT-549 breast 110% | MDA-MB-435 melanoma 102% | SW-620 colon 102% | MCF7 breast 93.4% | HCT-116 colon 99.5% | HCC-2998 colon 108% | KM12 colon 103%

Cc1cccc2sc(/N=C(\N)C(Br)Br)nc12
active: RPMI-8226 leukemia 2.19% | IGROV1 ovarian -65.7% | SW-620 colon -40.2% | MCF7 breast -13.3% | HCT-116 colon -29.1% | HCC-2998 colon 4.99% | KM12 colon 9.77%
inactive: OVCAR-8 ovarian 32.7% | OVCAR-5 ovarian 41.2% | OVCAR-4 ovarian 64.7% | SK-OV-3 ovarian 87.5% | OVCAR-3 ovarian 29.2% | HS 578T breast 37.2% | NCI/ADR-RES ovarian 17.6% | T-47D breast 41.4% | BT-549 breast 30.2%

Cc1[nH]nc2ncc(C#Cc3cncc(C(=O)Nc4ccc(CN5CCN(C)CC5)c(C(F)(F)F)c4)c3)cc12
active: SK-OV-3 ovarian 0.879% | IGROV1 ovarian 1.84% | HS 578T breast 9.15% | SW-620 colon 4.05% | HCT-116 colon 8.54% | KM12 colon 8.98%
inactive: RPMI-8226 leukemia 29.9% | OVCAR-8 ovarian 37.8% | OVCAR-5 ovarian 20.5% | OVCAR-4 ovarian 50.7% | OVCAR-3 ovarian 37.8% | NCI/ADR-RES ovarian 78% | T-47D breast 32.6% | BT-549 breast 64.5% | MCF7 breast 43.8% | HCC-2998 colon 44.4%

Clc1ccc2c(NCCCn3ccnc3)c3oc4ccc(Cl)cc4c3nc2c1
inactive: RPMI-8226 leukemia 82.8% | OVCAR-8 ovarian 71.9% | OVCAR-5 ovarian 86.7% | OVCAR-4 ovarian 95.7% | SK-OV-3 ovarian 83.4% | IGROV1 ovarian 58.9% | OVCAR-3 ovarian 98.8% | HS 578T breast 91.1% | NCI/ADR-RES ovarian 74.1% | T-47D breast 78.2% | BT-549 breast 88.1% | SW-620 colon 57% | MCF7 breast 53.8% | HCT-116 colon 81% | HCC-2998 colon 79% | KM12 colon 87.6%
